Experimental data as given in PubChem BioAssay AID1159580 (chemical genetic matrix, 2015).
“And” between values parts separate entries of the source, which are not always exact repeats. Equal values may be shown once. Out of some 5,500 compounds screened, about 2,000 (36%) were called active. About 18% were inconclusive and are not listed. No stated cut-off is given here; in the data, active means normalized growth mostly below about 0.91 (no sharp cut-off); inconclusive means no clear call, values can overlap the other calls; inactive means mostly above about 0.92. This is one part of the list.

Test: chemical genetic growth profiling, strain panel (AID 1159580);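 further: tested at 20 µM; growth read once vehicle control cultures reached saturation at 30 °C; 1 = growth at the plate median or of vehicle wells; lower values mean less growth of the strain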
Conditions: S. cerevisiae deletion strains, growth OD
[1] = locus YMR263W, strain SAP30, active compounds read low
[2] = locus YMR307W, strain GAS1, active compounds read low

Measured: normalized growth

O=C1NC(=O)C(c2ccccc2[N+](=O)[O-])=C1Nc1ccc(O)c(Cl)c1
inactive: locus YAL040C, strain CLN3, active compounds read low 0.951 | locus YCL061C, strain MRC1 (second series), active compounds read low 0.974 | locus YDR363W, strain ESC2, active compounds read low 0.964 | locus YER002W, strain NOP16, active compounds read low 0.98 | locus YJR075W, strain HOC1, active compounds read low 1 | [1] 0.99 | [2] 1.04 | locus YNL153C, strain GIM3, active compounds read low 0.971 | locus YNL175C, strain NOP13, active compounds read low 0.953 | locus YNL197C, strain WHI3, active compounds read low 0.981 | locus YNL224C, strain SQS1, active compounds read low 0.996 | locus YOR083W, strain WHI5 (second series), active compounds read low 0.943 | locus YPL241C, strain CIN2, active compounds read low 0.982

C=C[C@H]1CN2CC[C@H]1C[C@@H]2[C@@H](OC(=O)OCC)c1ccnc2ccc(OC)cc12
inactive: locus YAL013W, strain DEP1, active compounds read low 1 | locus YAL021C, strain ccr4, active compounds read low 0.93 | locus YAL026C, strain drs2, active compounds read low 1.01 | locus YAL030W, strain snc1, active compounds read low 0.989 | locus YBL061C, strain skt5, active compounds read low 0.995 | locus YBR009C, strain hhf1, active compounds read low 0.978 | locus YBR021W, strain FUR4, active compounds read low 0.992 | locus YBR023C, strain chs3, active compounds read low 0.997 | locus YBR171W, strain sec66, active compounds read low 0.995 | locus YBR229C, strain ROT2, active compounds read low 1 | locus YBR231C, strain swc5, active compounds read low 1 | locus YBR279W, strain paf1, active compounds read low 0.997 | locus YCL011C, strain gbp2, active compounds read low 0.969 | locus YCL016C, strain dcc1, active compounds read low 0.955 | locus YCL029C, strain bik1, active compounds read low 1.02 | locus YCL061C, strain MRC1, active compounds read low 0.979 | locus YCL069W, strain vba3, active compounds read low 0.998 | locus YCR088W, strain abp1, active compounds read low 0.999 | locus YDL005C, strain med2, active compounds read low 0.978 | locus YDL035C, strain GPR1, active compounds read low 0.981 | locus YDL040C, strain nat1, active compounds read low 0.994 | locus YDL074C, strain BRE1, active compounds read low 1.03 | locus YDL101C, strain DUN1, active compounds read low 1.02 | locus YDL134C, strain PPH21, active compounds read low 0.991 | locus YDL185W, strain tfp1, active compounds read low 1.02 | locus YDL192W, strain arf1, active compounds read low 1.01 | locus YDR001C, strain nth1, active compounds read low 0.985 | locus YDR069C, strain doa4, active compounds read low 0.979 | locus YDR101C, strain arx1, active compounds read low 1 | locus YDR137W, strain rgp1, active compounds read low 1.01 | locus YDR150W, strain NUM1, active compounds read low 1.01 | locus YDR159W, strain sac3, active compounds read low 1.03 | locus YDR162C, strain NBP2, active compounds read low 1.02 | locus YDR195W, strain ref2 0.956 | locus YDR297W, strain sur2, active compounds read low 1.01 | locus YDR318W, strain mcm21, active compounds read low 1.01 | locus YDR334W, strain swr1, active compounds read low 0.995 | locus YDR335W, strain msn5, active compounds read low 0.983 | locus YDR388W, active compounds read low 1.02 | locus YDR392W, strain spt3, active compounds read low 0.879 | locus YDR502C, strain sam2, active compounds read low 1.01 | locus YEL003W, strain gim4, active compounds read low 0.999 | locus YEL037C, strain rad23, active compounds read low 0.983 | locus YEL061C, strain CIN8 (second series), active compounds read low 0.994 | locus YEL061C, strain CIN8, active compounds read low 1.01 | locus YER015W, strain faa2, active compounds read low 0.989 | locus YER016W, strain bim1, active compounds read low 0.995 | locus YER110C, active compounds read low 1.03 | locus YER111C, strain swi4, active compounds read low 0.991 | locus YER155C, strain BEM2 (second series), active compounds read low 1.01 | locus YER155C, strain BEM2, active compounds read low 1 | locus YER167W, strain BCK2, active compounds read low 0.997 | locus YFR010W, strain ubp6, active compounds read low 1 | locus YGL078C, strain dbp3, active compounds read low 1.01 | locus YGL086W, strain mad1, active compounds read low 1.01 | locus YGL167C, strain pmr1, active compounds read low 0.962 | locus YGL173C, strain kem1, active compounds read low 1.01 | locus YGL227W, strain vid30, active compounds read low 0.994 | locus YGL240W, strain doc1, active compounds read low 1.01 | locus YGL248W, strain PDE1, active compounds read low 1.03 | locus YGL253W, strain hxk2, active compounds read low 1.04 | locus YGR135W, strain pre9, active compounds read low 1.02 | locus YGR229C, strain SMI1, active compounds read low 1.01 | locus YGR252W, strain gcn5, active compounds read low 0.984 | locus YHR013C, strain ard1, active compounds read low 0.951 | locus YHR027C, strain rpn1, active compounds read low 0.983 | locus YHR030C, strain SLT2, active compounds read low 1.01 and 1.08 | locus YHR079C, strain IRE1 (second series), active compounds read low 1.03 | locus YHR079C, strain IRE1, active compounds read low 1.03 | locus YHR094C, strain hxt1, active compounds read low 1.02 | locus YHR129C, strain ARP1, active compounds read low 1.01 | locus YHR142W, strain chs7, active compounds read low 0.973 | locus YHR200W, strain rpn10, active compounds read low 1.02 | locus YIL066C, strain RNR3, active compounds read low 1.01 | locus YIL073C, strain SPO22, active compounds read low 1.04 | locus YIL125W, strain kgd1, active compounds read low 1.02 | locus YIR030C, strain dcg1, active compounds read low 1.02 | locus YJL092W, strain hpr5, active compounds read low 0.992 | locus YJL095W, strain BCK1 (second series), active compounds read low 0.986 | locus YJL095W, strain BCK1, active compounds read low 1.04 and 1.02 | locus YJL115W, strain asf1, active compounds read low 0.966 | locus YJL129C, strain trk1, active compounds read low 1.02 | locus YJL134W, strain LCB3, active compounds read low 1.01 | locus YJL154C, strain vps35, active compounds read low 0.986 | locus YJL164C, strain tpk1, active compounds read low 0.966 | locus YJL166W, strain qcr8, active compounds read low 1 | locus YJL168C, strain set2, active compounds read low 1.03 | locus YJL187C, strain SWE1 (second series), active compounds read low 1.03 | locus YJR043C, strain POL32, active compounds read low 0.996 | locus YJR066W, strain TOR1, active compounds read low 1 | locus YKL009W, strain mrt4, active compounds read low 1.04 | locus YKL068W, active compounds read low 1.02 | locus YKL085W, strain MDH1 (second series), active compounds read low 1.01 | locus YKL085W, strain MDH1, active compounds read low 1.01 | locus YKL160W, strain elf1, active compounds read low 0.96 | locus YKL190W, strain CNB1, active compounds read low 1.01 | locus YKR001C, strain vps1, active compounds read low 1.01 | locus YKR026C, strain gcn3, active compounds read low 0.998 | locus YKR091W, strain srl3, active compounds read low 0.991 | locus YLL001W, strain dnm1, active compounds read low 0.942 | locus YLL026W, active compounds read low 0.985 | locus YLL041C, strain sdh2, active compounds read low 0.976 | locus YLR027C, strain aat2, active compounds read low 1.01 | locus YLR039C, strain RIC1, active compounds read low 1.01 | locus YLR058C, strain SHM2, active compounds read low 1.01 | locus YLR102C, strain apc9, active compounds read low 1.02 | locus YLR113W, strain HOG1, active compounds read low 1.01 | locus YLR221C, strain rsa3, active compounds read low 1.04 | locus YLR258W, strain gsy2, active compounds read low 0.973 | locus YLR262C, strain YPT6 (second series), active compounds read low 1 | locus YLR262C, strain YPT6, active compounds read low 1.05 | locus YLR268W, strain sec22, active compounds read low 1.02 | locus YLR320W, strain mms22, active compounds read low 1.07 | locus YLR330W, strain CHS5, active compounds read low 1.01 | locus YLR342W, strain FKS1 (second series), active compounds read low 0.998 | locus YLR342W, strain FKS1, active compounds read low 0.995 | locus YLR357W, strain rsc2, active compounds read low 0.962 | locus YLR370C, strain arc18, active compounds read low 0.99 | locus YLR371W, strain rom2, active compounds read low 1.02 | locus YLR384C, strain iki3, active compounds read low 0.997 | locus YLR418C, strain cdc73, active compounds read low 1.02 | locus YML016C, strain PPZ1, active compounds read low 1.01 | locus YML032C, strain rad52, active compounds read low 1.02 | locus YML120C, strain ndi1, active compounds read low 0.973 | locus YML124C, strain tub3, active compounds read low 1.02 | locus YMR058W, strain fet3, active compounds read low 0.989 | locus YMR078C, strain ctf18, active compounds read low 1.02 | locus YMR125W, strain sto1, active compounds read low 0.963 | locus YMR129W, active compounds read low 0.997 | locus YMR205C, strain PFK2, active compounds read low 0.951 | locus YMR223W, strain ubp8, active compounds read low 1.01 | locus YMR231W, strain pep5, active compounds read low 1 | [1] 1.03 | [2] 0.905 | locus YNL067W, strain RPL9B, active compounds read low 1.05 | locus YNL071W, strain lat1, active compounds read low 0.997 | locus YNL183C, strain NPR1, active compounds read low 0.986 | locus YNL209W, strain ssb2, active compounds read low 0.983 | locus YNL233W, strain BNI4, active compounds read low 1.03 | locus YNL248C, strain rpa49, active compounds read low 1.02 | locus YNL250W, strain rad50, active compounds read low 1.01 | locus YNL271C, strain bni1, active compounds read low 1.04 | locus YNL298W, strain CLA4, active compounds read low 1.03 | locus YNL307C, strain MCK1, active compounds read low 1.02 | locus YNL322C, strain KRE1 (second series), active compounds read low 0.988 | locus YNR049C, strain mso1, active compounds read low 0.989 | locus YNR052C, strain pop2, active compounds read low 1.02 | locus YOL006C, strain TOP1, active compounds read low 1.14 | locus YOL012C, strain htz1 1.23 | locus YOL147C, strain pex11, active compounds read low 1.02 | locus YOR001W, strain rrp6, active compounds read low 1.01 | locus YOR061W, strain CKA2, active compounds read low 1.02 | locus YOR069W, strain VPS5, active compounds read low 1.01 | locus YOR070C, strain gyp1, active compounds read low 1.03 | locus YOR080W, strain dia2, active compounds read low 0.988 | locus YOR083W, strain WHI5, active compounds read low 0.963 | locus YOR106W, strain vam3, active compounds read low 0.934 | locus YOR136W, strain idh2, active compounds read low 1.02 | locus YOR144C, strain elg1, active compounds read low 1.02 | locus YOR184W, strain ser1, active compounds read low 1.02 | locus YOR231W, strain MKK1, active compounds read low 1.03 | locus YOR265W, strain rbl2, active compounds read low 0.996 | locus YOR270C, strain vph1, active compounds read low 1.07 | locus YOR290C, strain snf2, active compounds read low 0.94 | locus YOR316C, strain cot1, active compounds read low 1.02 | locus YPL051W, strain arl3, active compounds read low 0.983 | locus YPL078C, strain atp4, active compounds read low 0.946 | locus YPL106C, strain sse1, active compounds read low 0.934 | locus YPL240C, strain hsp82, active compounds read low 0.998 | locus YPL256C, strain CLN2, active compounds read low 1.09 | locus YPR119W, strain clb2, active compounds read low 1.01 | locus YPR141C, strain kar3, active compounds read low 1.01 | locus YPR163C, strain tif3, active compounds read low 1.03 | locus YPR167C, strain met16, active compounds read low 1.02 | strain wtn01, active compounds read low 1.04
